Source: PubChem BioAssay (several laboratories)
Compounds with a hit are over-represented: about 1.4% of the library has one in this group of screens.
GLD-1 TGE inh: GLD-1-TGE RNA interaction inhibition (C. elegans). Q17339. purified GLD-1 + fluorescein TGE RNA, fluorescence polarization. inhibition, % at 5.96 µM. hit rate 0.44% among 320,000. AID 2280;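 active = percent inhibition above a per-plate cutoff, the plate mean of test compounds plus 3 SD, cut at about 30% in these data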;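 also: 0% = DMSO wells with GLD-1 and probe and 100% = wells lacking GLD-1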
MEX-5 binding: C. elegans MEX-5 TCR-2 RNA binding activity; Q9XUB2; MEX-5/FITC-TCR2 RNA binding, fluorescence polarization; stronger effect = lower value; activity score (negative = inhibition of binding), % at 10 µM; hit rate 0.38% among 300,000; AID 1832;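 active = inhibition past about -25% in most replicates, and total fluorescence under double the plate's negative control median, limit read from the data; inconclusive = replicates evenly split on the limit, or fluorescence at least double controls; inactive = too little inhibition in most replicates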;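 also: 0% = DMSO and -100% = 5 µM competing unlabeled TCR2 RNA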
eLon inh: E. coli protease La inhibition | inhibition, % at 7.94 µM | purified E. coli Lon protease, fluorescence polarization | P0A9M0 | AID 602123 | hit rate 0.42% among 360,000; in the data active = inhibition above about 13%, passing the limit was not always enough;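 also: 0% = enzyme with probe and DMSO and 100% = no enzyme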
MCL1-BIM inh: disrupts human MCL1 binding to BIM-BH3 peptide | inhibition, % at 10.9 µM | hit rate 0.68% among 320,000 | GST-MCL1 / FITC-Bim-BH3 fluorescence polarization | AID 2057;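 active = inhibition above the mean inhibition of all tested compounds plus 3 SD, set per campaign, cut at about 40% in these data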;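 also: 0% = DMSO wells and 100% = unlabeled Bim-BH3 peptide control; higher means more loss of mP so more displacement of Bim peptide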
Target sequence (Q07820 whole entry, looked up): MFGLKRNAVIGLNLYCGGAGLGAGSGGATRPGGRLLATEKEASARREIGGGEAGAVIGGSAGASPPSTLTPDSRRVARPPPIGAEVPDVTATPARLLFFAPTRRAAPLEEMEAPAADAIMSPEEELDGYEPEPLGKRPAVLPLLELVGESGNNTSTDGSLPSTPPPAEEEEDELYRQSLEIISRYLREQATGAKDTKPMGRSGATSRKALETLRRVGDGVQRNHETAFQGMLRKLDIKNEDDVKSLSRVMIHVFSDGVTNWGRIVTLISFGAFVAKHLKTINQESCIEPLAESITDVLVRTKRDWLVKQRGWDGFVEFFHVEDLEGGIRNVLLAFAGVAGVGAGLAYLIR
BCLXL inh: blocks human Bcl-xL binding to Bim BH3 peptide; inhibition, % at 10.9 µM; AID 2129; hit rate 0.7% among 320,000; GST-Bcl-xL / FITC-Bim BH3 peptide fluorescence polarization; Q07817;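 active = inhibition above the mean of all tested compounds plus 3 SD, cutoff set per campaign, cut at about 30% in these data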;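 also: 0% = DMSO wells and 100% = unlabeled Bim-BH3 peptide competitor; inhibitors lower millipolarization by displacing the labeled peptide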
Target sequence (Q07817 whole entry, looked up): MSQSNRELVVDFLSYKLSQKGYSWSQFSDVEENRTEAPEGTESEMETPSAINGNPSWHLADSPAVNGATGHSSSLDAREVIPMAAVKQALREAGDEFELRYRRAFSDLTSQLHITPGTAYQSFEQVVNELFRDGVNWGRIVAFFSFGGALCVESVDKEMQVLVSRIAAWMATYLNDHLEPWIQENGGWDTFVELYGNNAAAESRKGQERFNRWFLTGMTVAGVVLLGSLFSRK
BCLXL inh confirm: counter-screen for MCL1 inhibitors: confirmation of human Bcl-xL inhibitors; shares compounds with MCL1-BIM inh; GST-Bcl-xL / FITC-Bim BH3 peptide FP binding; inhibition, % at 10.9 µM; hit rate 54% among 1,700;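 active = inhibition above a cutoff equal to the mean inhibition of all tested compounds plus 3 SD, cut at about 30% in these data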;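 also: 0% = DMSO wells and 100% = unlabeled Bim BH3 control peptide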
MCL1 BIM confirm: confirmation of human MCL1 and BIM-BH3 interaction inhibitors; AID 2168; GST-MCL1 / FITC-Bim-BH3 fluorescence polarization; shares compounds with MCL1-BIM inh; hit rate 61% among 1,700; inhibition, % at 10.9 µM;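 active = inhibition above the average of all tested compounds plus 3 SD, cut at about 40% in these data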;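 also: 0% = DMSO wells and 100% = unlabeled Bim-BH3 control peptide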
Active calls of the source: *; u = inconclusive; x = no result shown; + = active, no number.

SMILES	GLD-1 TGE inh	MEX-5 binding	eLon inh	MCL1-BIM inh	BCLXL inh	BCLXL inh confirm	MCL1 BIM confirm
[O-][n+]1cccc(C(O)c2ccccc2)c1 (configuration not stated)	-4	0	0	-10	0	x	x
Nc1nc(SCC(=O)O)[nH]c(=O)c1NC(=O)c1ccco1	28	-3	-7	55*	41*	3	3
O=C1c2cc(CO)cc(O)c2C(=O)c2c(O[C@@H]3OC(CO)[C@@H](O)[C@@H](O)[C@@H]3O)cccc21 (some centres not stated)	10	-5	6	14	11	x	x
Cc1ccc(NC(=O)c2cc(C)nn2-c2ccccc2)cc1	161*	0	-3	+	+	12	-1
CCOCCCn1c(=N)c(C(=O)NCc2ccc3c(c2)OCO3)cc2c(=O)n3ccccc3nc21	x	-11	x	x	x	x	x
COc1cc2c(cc1OC)C(c1ccc(-c3cc(Cl)ccc3Cl)o1)=NCC2	-10	-1	-6	-17	-1	x	x
Oc1ccc(N=C/C=C/c2ccc(Br)cc2)cc1-c1nc2ccccc2s1	20	3	x	48*	46*	27	19
Cc1ccccc1OCc1nnc(SCC(=O)NCc2ccco2)n1C	5	0	1	4	1	x	x
COc1ccc(-c2cc(=O)c3c(O)cc(O)cc3o2)cc1	3	x	-4	4	0	x	x
CCC(=O)N1CCN(c2ccc(NC(=O)c3cccs3)cc2)CC1	0	-2	9	42*	3	1	-6
NC1=CC(=O)c2cccc3cccc1c23	118*	-28*	x	+	175*	156*	188*
COc1cccc(NC(=S)N2CCC(C(=O)c3ccc(F)cc3)CC2)c1	x	x	6	x	x	x	x
CS(=O)(=O)ON=C1CCN(S(=O)(=O)c2ccccc2)CC1	10	0	-6	0	3	x	x
Nc1ccc(-c2c3ccc(=O)cc-3oc3cc(O)ccc23)c(C(=O)O)c1	16	x	-255	78*	86*	77*	76*
COc1ccc(OCC(=O)Nc2ccc3c(c2)nc(CCN2CCN(C)CC2)n3C)cc1	9	0	-4	1	1	x	x
COc1ccc(S(=O)(=O)N2CCOCC2)cc1C(=O)Nc1ccc2c(c1)OCO2	1	-2	-1	-1	3	x	x
Cc1cc(C(=O)Nc2ccc(Cl)cc2)n(-c2ccccc2)n1	-4	2	3	6	3	x	x
N#Cc1cc(Oc2cccc3cccnc23)c(-n2nnc3ccccc32)cc1C#N	44*	-3	13	139*	143*	17	25
Cc1ccc(-c2nc(C=Nc3ccccc3)c(O)o2)cc1	-10	-10	-2	-9	-8	x	x
COc1cc(OC)cc(C(=O)NC(C)CNc2ccc(Cl)cc2[N+](=O)[O-])c1 (configuration not stated)	0	1	6	-5	-4	x	x
COc1ccccc1Oc1ccc(NC(=O)c2ccc(Cl)cc2)cc1	-12	-1	-11	1	2	x	x
O=Cc1cccc(OC(=O)/C=C/c2ccco2)c1	-10	0	-5	50*	14	10	52*
Cc1ncc(CN2CCC(CO)(CCc3ccccc3)CC2)s1	-2	0	-11	9	8	x	x
Cc1ccc(C(C)c2c(C)c([N+](=O)[O-])cc(C)c2[N+](=O)[O-])cn1 (configuration not stated)	5	-2	-1	2	3	x	x
CC(=O)NN1C(=O)/C(=C/c2ccc(Br)o2)SC1=S	-3	-21	2	45*	19	-7	-25
SMILES	GLD-1 TGE inh	MEX-5 binding	eLon inh	MCL1-BIM inh	BCLXL inh	BCLXL inh confirm	MCL1 BIM confirm
CC1CCN(C(=O)Cn2nnc(-c3ccccc3)n2)CC1	7	2	-17	45*	10	-25	-51
Cc1ccc(/C=C2\SC(=O)N(CCNC(=O)C3CSC4(C)CCC(=O)N34)C2=O)cc1 (configuration not stated)	2	-1	-9	2	4	x	x
Cc1nc(N)c(Cc2ccc(Cl)cc2Cl)c(N)n1	9	2	-6	-2	-6	x	x
CCCCN(C(=O)c1cccc(-n2cccc2)c1)c1c(N)n(CCC)c(=O)[nH]c1=O	4	-2	-20	55*	2	11	51*
O=C(CNC(=O)c1ccccc1Br)N/N=C\c1cc([N+](=O)[O-])cc(Br)c1O	0	-5	-4	42*	9	8	36
COC(=O)C1=C(C)N(CCCC(=O)O)C(=O)NC1c1cc2c(cc1[N+](=O)[O-])OCO2 (configuration not stated)	27	-15	13	52*	54*	6	2
COc1ccc(-c2c(C)nn3c(N)c(-c4ccccc4)cnc23)cc1OC	0	-3	0	0	-1	x	x
C/C(=N\Nc1ncnc2sc(C)c(C)c12)c1ccccn1	25	u	-25	101*	101*	+	+
Oc1ccc(/C=N/Nc2cc(N3CCCC3)nc(N3CCCC3)n2)cc1O	12	-3	0	48*	18	15	14
COc1cccc(-n2c(SCc3cc(=O)oc4cc(O)c(O)cc34)nc3ccccc3c2=O)c1	9	0	-4	51*	13	21	63*
CCCC1Nc2ccc(C(=O)O)cc2C2C=CCC12 (configuration not stated)	23	-49*	13	87*	49*	4	3
O=C(CSc1ncccn1)N/N=C/c1cccc(OC2CSC2)c1	1	-2	-6	6	1	x	x
NC(=O)c1cccnc1Oc1ccc(Cl)cc1Cl	-3	3	5	54*	1	6	-1
CCCn1c(=O)c2ccccc2n2c(SCc3cc(=O)oc4ccc5ccccc5c34)nnc12	31*	0	-7	40*	35*	18	27
COc1ccc(C2N(c3ccc(OC)cc3)C(=O)C3CCCN32)cc1 (configuration not stated)	7	-2	6	4	1	x	x
Cc1oc2c(cc(NS(=O)(=O)c3ccc(F)cc3)c3ccccc32)c1C(=O)O	1	-9	-16	23	22	x	x
CC(=O)Nc1ccc(NC(=O)C(C)OC(=O)C2CCCCC2)cc1 (configuration not stated)	21	x	17	151*	18	2	9
O=C(O)c1cc(-c2ccc(/C=C3\NC(=O)N(c4ccccc4)C3=O)o2)ccc1Cl	9	-10	0	31	23	x	x
CCOc1ccccc1NC(=O)CSc1nnc(C2CC2)n1CC	-9	-6	-4	4	1	x	x
O=c1nc2s/c(=C\c3ccco3)c(=O)n2nc1Cc1ccc(F)cc1	-4	0	-19	53*	13	27	68*
N#Cc1c(-c2ccc(Cl)cc2)cc(-c2cccs2)nc1SCC(=O)O	3	2	1	73*	50*	37*	53*
O=C(NC1CC1)c1ccc2nc([C@H]3C[C@H](O)[C@@H](CO)O3)[nH]c2c1	x	x	7	x	x	x	x
CCCC(C)NC(=O)CN1C(=O)NC2(CCc3ccccc32)C1=O (configuration not stated)	3	1	-17	-14	-5	x	x
CC(C)(C)c1cc(C(=O)O)n[nH]1	-1	-1	-8	48*	2	2	14
